Data taken from the supplement of paper PMC11732987, “Enantioselective OTUD7B fragment discovery through chemoproteomics screening and high-throughput optimisation” (Communications Chemistry, 2025).
Values without a mark were called inactive.

Tests used:
Experiment in all cases: log2 ratio of Biotin-Ahx-Ub-VS probe labelling (fragment/DMSO); higher = less target engagement (more negative = stronger competition), active = hit call of the paper (q ≤ 0.05, log2 ratio ≤ -1)
Conditions in all cases: compound concentration: 200 uM; treatment time: 3 h
USP42 = biological target: T1, USP42 (UniProt Q9H9J4)
T1 sequence (whole entry): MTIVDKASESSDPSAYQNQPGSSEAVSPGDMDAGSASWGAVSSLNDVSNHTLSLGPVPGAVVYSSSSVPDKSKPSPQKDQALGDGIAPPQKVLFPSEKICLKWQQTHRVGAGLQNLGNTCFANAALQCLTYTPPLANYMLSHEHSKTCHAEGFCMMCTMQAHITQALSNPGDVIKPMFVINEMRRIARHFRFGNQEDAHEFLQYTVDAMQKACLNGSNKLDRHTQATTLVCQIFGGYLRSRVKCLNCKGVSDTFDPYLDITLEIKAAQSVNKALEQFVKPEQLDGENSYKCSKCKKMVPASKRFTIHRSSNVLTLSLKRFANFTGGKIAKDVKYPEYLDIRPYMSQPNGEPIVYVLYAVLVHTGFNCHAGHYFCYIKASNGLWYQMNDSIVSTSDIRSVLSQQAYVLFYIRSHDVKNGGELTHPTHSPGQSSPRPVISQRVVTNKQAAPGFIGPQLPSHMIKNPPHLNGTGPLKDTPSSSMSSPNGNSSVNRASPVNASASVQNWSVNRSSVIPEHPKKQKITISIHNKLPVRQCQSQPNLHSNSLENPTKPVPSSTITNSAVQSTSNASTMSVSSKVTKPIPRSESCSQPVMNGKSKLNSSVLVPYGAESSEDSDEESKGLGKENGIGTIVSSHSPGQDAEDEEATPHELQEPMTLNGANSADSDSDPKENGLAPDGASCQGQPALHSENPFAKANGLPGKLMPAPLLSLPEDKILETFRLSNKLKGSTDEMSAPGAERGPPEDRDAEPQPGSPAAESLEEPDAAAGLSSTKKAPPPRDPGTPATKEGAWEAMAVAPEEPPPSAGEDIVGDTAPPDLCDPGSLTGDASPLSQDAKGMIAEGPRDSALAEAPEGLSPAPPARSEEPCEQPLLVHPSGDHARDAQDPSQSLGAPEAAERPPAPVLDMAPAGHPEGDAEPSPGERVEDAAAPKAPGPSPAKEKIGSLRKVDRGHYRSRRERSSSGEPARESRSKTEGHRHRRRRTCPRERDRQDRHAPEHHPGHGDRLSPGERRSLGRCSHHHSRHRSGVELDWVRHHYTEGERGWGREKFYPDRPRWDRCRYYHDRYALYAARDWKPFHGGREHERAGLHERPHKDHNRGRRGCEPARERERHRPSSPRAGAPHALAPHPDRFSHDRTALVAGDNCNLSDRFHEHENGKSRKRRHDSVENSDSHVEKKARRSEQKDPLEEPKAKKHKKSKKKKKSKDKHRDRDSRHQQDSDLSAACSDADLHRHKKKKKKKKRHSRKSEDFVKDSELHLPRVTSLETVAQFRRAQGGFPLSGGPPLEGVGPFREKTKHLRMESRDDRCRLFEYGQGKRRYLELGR
Method in brief: (§1)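 HEK293T lysate (495 µg per sample, in Tris/CHAPS/IGEPAL buffer with protease inhibitors) was exposed in triplicate for 3 h to fragment at 200 µM or to vehicle, then to Biotin-Ahx-Ub-VS at 0.5 µM final for 1 h. Labelled DUBs were enriched on NeutrAvidin, digested with LysC and trypsin, and analysed by diaPASEF LC-MS/MS. Spectronaut label-free quantities were normalised to the global median, and values are average log2 ratios of fragment over vehicle from an unpaired t-test. Only proteins with ≥2 unique peptides were used.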

USP46 = USP46 (UniProt P62068)
Method in brief: as §1

USP47 = biological target: T2, USP47 (UniProt Q96K76)
T2 sequence (whole entry): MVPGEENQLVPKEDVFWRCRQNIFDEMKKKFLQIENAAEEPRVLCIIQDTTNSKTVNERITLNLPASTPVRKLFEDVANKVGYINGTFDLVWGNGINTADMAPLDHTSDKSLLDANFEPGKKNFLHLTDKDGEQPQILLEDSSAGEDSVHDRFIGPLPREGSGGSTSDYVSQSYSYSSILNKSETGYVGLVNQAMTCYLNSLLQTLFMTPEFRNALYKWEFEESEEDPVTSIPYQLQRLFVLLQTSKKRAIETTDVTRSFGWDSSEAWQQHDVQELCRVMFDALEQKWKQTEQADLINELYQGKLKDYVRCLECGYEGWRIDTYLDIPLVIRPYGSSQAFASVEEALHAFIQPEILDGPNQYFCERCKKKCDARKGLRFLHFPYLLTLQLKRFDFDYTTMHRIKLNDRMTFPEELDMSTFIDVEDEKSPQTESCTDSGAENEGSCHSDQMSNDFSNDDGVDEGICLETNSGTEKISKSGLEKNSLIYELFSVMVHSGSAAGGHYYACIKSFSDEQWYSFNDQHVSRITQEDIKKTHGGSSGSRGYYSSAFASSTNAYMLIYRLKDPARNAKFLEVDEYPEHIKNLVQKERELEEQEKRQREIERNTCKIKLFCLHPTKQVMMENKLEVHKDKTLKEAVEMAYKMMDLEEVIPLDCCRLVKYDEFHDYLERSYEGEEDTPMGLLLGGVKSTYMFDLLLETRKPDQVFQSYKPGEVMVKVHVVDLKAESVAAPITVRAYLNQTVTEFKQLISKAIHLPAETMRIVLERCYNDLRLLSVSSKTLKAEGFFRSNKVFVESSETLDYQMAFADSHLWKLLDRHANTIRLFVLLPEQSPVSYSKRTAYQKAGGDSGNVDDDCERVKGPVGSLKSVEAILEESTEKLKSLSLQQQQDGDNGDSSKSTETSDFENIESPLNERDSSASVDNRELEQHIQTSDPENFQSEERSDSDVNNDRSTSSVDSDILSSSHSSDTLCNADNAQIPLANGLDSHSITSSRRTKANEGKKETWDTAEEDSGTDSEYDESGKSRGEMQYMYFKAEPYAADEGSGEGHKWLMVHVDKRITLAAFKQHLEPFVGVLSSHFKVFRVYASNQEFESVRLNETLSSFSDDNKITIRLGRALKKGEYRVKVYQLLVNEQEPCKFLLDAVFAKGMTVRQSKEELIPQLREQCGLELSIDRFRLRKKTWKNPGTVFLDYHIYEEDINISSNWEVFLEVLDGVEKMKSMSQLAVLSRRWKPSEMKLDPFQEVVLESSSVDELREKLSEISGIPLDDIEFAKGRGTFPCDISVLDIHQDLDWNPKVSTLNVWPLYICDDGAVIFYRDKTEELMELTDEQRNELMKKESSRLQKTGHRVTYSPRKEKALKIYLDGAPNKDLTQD
Method in brief: as §1

USP48 = biological target: T3, USP48 (UniProt Q86UV5)
T3 sequence (whole entry): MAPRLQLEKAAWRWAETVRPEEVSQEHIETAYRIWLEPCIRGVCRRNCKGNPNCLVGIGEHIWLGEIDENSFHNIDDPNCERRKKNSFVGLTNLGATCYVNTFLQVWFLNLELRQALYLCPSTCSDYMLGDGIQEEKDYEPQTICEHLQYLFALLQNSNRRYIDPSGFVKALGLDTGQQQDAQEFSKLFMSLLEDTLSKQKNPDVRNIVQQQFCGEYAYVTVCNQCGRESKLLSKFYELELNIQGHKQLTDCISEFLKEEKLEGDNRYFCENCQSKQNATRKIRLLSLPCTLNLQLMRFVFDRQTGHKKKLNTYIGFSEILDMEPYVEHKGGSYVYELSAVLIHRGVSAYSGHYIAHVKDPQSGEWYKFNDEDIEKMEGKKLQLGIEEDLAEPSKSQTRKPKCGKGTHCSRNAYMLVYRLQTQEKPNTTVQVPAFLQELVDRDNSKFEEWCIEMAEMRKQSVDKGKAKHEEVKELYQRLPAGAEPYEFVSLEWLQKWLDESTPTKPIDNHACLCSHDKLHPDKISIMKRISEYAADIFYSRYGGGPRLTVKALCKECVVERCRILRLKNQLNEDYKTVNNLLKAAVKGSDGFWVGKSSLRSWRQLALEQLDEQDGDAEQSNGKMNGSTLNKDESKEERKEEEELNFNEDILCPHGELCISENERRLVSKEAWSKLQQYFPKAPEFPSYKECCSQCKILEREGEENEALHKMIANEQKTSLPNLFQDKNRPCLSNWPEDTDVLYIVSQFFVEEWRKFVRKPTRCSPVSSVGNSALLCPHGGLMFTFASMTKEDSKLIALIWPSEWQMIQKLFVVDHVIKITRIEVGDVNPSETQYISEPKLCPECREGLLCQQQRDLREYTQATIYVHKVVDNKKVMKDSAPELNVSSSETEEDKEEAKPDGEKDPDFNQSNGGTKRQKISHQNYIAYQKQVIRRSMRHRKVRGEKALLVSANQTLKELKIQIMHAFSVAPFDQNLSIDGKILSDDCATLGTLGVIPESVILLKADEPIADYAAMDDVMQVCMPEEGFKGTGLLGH
Method in brief: as §1

USP5 = biological target: T4, USP5 (UniProt P45974)
T4 sequence (whole entry): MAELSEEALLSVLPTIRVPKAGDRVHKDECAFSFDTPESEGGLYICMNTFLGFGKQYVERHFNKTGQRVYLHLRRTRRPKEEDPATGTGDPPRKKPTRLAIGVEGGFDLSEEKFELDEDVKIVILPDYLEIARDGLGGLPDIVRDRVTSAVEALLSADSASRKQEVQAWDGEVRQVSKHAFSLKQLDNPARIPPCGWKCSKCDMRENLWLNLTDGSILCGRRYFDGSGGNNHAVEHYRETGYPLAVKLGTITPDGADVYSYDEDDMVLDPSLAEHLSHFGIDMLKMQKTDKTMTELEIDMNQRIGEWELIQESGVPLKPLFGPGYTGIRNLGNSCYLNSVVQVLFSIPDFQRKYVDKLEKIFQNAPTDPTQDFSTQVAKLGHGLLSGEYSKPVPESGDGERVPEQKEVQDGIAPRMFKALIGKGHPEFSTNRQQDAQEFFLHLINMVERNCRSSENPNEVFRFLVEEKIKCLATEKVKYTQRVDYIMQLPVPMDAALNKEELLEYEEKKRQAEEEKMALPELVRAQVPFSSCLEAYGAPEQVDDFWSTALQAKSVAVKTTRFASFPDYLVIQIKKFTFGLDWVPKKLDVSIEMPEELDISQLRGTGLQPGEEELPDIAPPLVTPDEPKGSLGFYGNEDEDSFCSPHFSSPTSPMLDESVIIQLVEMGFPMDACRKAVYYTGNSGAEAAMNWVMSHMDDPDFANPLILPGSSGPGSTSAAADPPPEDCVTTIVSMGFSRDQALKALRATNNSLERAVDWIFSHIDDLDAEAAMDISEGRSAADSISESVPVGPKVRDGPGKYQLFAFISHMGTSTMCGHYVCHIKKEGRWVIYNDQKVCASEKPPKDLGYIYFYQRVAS
Method in brief: as §1

USP54 = USP54 (UniProt Q70EL1)
Method in brief: as §1

USP7 = USP7 (UniProt Q93009)
Method in brief: as §1

USP8 = biological target: T5, USP8 (UniProt P40818)
T5 sequence (whole entry): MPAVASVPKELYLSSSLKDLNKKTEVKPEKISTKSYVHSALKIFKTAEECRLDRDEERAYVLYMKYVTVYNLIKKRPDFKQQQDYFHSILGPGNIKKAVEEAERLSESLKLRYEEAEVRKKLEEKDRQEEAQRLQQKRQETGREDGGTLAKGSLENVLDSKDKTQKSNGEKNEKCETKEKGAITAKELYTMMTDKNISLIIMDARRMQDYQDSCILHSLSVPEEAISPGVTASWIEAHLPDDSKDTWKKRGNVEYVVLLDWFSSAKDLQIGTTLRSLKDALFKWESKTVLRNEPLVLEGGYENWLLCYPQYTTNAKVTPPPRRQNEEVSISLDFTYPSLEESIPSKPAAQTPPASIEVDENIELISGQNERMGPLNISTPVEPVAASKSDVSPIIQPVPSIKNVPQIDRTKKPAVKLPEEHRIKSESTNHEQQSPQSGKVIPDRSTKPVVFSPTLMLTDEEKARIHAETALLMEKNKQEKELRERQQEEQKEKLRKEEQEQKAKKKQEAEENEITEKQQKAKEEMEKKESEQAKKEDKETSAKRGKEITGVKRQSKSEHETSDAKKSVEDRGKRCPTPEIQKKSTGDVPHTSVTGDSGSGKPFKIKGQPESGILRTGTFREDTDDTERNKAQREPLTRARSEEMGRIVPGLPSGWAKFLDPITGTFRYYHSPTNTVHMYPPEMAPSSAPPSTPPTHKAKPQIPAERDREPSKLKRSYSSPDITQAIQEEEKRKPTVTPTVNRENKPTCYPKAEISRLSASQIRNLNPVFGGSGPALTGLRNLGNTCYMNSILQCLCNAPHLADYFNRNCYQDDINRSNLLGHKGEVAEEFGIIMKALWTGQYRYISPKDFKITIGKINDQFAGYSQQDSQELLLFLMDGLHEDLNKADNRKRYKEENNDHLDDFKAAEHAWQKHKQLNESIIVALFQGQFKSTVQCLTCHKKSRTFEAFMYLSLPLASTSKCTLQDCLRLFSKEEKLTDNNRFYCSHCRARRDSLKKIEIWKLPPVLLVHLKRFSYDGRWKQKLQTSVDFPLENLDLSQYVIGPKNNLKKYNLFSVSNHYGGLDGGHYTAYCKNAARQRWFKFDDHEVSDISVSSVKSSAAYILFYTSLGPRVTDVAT
Method in brief: as §1

USP9X = USP9X (UniProt Q93008)
Method in brief: as §1

UniProt O00487 = biological target: UniProt O00487
Method in brief: as §1

USP9X, sequence (Q93008 whole entry): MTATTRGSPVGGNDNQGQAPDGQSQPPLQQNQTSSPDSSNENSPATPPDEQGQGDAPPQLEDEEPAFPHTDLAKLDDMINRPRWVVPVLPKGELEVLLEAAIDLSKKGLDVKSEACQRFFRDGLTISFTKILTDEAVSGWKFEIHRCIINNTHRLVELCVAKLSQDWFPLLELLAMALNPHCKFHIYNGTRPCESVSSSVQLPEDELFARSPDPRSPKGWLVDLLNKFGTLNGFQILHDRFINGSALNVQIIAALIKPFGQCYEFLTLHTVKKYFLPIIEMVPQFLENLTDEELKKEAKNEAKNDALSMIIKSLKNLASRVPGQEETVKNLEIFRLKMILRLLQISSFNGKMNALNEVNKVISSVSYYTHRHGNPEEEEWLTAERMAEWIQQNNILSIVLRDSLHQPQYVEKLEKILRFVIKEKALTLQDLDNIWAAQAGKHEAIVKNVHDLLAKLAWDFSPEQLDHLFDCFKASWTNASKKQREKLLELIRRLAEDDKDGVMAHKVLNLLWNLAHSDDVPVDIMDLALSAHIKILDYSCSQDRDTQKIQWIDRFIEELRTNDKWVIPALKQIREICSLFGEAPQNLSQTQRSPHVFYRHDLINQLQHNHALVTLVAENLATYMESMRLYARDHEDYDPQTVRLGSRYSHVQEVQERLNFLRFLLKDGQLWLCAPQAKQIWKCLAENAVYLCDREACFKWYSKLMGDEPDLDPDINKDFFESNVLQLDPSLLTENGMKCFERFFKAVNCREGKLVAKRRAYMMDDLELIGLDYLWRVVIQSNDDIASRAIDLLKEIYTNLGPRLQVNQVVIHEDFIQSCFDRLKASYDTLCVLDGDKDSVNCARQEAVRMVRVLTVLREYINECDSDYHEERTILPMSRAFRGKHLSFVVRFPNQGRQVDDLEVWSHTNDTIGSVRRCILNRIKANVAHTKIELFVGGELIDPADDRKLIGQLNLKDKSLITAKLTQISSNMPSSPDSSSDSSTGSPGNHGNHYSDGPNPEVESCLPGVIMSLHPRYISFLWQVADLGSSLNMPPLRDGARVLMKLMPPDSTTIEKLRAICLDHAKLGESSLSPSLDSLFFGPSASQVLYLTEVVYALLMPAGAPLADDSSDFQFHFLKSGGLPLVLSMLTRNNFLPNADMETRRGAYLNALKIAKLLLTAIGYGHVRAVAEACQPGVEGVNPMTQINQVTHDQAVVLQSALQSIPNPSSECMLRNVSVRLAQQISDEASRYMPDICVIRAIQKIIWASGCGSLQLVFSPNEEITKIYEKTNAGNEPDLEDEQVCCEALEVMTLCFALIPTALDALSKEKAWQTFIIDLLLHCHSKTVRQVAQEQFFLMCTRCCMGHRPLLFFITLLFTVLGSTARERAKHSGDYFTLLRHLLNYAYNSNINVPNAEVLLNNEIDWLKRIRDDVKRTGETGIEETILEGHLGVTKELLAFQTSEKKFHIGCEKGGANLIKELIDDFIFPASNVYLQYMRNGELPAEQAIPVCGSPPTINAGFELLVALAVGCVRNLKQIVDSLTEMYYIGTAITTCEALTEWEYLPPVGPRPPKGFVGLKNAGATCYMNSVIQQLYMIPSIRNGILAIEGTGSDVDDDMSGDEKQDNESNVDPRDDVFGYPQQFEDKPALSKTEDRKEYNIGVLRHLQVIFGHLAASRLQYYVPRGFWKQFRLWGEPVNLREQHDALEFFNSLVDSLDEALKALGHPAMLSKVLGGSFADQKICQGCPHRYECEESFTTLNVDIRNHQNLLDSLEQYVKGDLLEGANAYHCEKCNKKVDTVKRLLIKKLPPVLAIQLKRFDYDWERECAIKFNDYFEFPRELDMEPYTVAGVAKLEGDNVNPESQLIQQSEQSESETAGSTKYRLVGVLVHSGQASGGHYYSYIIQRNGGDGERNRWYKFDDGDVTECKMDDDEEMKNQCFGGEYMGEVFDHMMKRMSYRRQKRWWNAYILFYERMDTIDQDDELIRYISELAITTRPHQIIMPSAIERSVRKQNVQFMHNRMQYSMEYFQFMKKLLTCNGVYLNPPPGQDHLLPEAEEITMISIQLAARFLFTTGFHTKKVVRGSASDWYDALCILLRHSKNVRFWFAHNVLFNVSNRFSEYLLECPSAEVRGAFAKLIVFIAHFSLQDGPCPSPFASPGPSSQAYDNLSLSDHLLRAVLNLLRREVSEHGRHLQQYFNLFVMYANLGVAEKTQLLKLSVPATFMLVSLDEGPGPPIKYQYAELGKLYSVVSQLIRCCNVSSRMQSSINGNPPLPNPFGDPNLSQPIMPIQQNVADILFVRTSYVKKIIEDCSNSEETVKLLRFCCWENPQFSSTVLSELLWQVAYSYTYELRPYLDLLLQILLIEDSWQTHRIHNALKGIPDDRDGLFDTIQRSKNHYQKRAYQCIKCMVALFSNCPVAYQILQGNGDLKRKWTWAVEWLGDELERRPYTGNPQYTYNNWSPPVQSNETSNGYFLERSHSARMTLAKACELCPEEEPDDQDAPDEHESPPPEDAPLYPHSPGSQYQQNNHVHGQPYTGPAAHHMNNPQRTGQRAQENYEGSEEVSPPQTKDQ
USP54, sequence (Q70EL1 whole entry): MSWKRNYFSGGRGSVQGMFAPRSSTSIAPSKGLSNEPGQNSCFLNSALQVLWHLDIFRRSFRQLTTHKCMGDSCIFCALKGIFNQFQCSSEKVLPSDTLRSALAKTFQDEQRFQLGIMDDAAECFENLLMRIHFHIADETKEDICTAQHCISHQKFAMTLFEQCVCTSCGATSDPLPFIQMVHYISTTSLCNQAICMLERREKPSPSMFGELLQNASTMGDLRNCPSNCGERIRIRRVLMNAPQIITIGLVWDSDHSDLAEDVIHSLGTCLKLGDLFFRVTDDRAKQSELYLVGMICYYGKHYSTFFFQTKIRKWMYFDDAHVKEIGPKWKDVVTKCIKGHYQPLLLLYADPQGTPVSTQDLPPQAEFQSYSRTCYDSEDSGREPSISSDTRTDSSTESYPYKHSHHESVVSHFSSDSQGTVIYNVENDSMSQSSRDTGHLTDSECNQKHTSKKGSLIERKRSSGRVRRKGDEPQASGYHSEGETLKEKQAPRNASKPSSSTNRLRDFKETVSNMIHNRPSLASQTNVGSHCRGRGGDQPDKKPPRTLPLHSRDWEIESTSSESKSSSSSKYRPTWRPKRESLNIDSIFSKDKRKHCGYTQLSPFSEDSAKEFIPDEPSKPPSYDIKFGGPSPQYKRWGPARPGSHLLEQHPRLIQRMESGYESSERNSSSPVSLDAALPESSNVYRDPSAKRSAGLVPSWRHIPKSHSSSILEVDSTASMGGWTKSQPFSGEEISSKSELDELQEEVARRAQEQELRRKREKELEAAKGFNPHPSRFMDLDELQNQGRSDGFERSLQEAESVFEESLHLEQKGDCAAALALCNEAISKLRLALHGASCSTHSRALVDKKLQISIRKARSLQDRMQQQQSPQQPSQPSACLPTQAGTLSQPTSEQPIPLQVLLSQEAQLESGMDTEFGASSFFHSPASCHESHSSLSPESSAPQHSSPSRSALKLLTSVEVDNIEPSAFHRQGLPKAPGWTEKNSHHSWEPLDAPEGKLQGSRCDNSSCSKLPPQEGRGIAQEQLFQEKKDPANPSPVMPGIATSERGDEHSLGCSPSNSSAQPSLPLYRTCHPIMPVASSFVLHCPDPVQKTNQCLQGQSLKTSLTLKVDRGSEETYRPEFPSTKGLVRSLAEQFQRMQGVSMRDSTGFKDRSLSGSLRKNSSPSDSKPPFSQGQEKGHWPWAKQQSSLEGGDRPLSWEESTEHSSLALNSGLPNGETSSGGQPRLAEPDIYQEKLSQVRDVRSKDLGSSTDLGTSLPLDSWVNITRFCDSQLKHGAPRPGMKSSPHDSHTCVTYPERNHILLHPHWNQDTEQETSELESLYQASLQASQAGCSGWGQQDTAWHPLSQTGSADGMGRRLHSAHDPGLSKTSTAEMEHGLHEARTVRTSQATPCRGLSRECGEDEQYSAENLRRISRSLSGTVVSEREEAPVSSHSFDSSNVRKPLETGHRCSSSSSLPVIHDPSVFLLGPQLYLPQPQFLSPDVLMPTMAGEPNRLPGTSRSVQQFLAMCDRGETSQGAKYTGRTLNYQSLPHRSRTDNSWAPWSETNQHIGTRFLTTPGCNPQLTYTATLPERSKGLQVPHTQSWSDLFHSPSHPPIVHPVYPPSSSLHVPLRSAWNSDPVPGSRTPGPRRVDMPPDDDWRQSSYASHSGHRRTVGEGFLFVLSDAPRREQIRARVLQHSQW
USP46, sequence (P62068 whole entry): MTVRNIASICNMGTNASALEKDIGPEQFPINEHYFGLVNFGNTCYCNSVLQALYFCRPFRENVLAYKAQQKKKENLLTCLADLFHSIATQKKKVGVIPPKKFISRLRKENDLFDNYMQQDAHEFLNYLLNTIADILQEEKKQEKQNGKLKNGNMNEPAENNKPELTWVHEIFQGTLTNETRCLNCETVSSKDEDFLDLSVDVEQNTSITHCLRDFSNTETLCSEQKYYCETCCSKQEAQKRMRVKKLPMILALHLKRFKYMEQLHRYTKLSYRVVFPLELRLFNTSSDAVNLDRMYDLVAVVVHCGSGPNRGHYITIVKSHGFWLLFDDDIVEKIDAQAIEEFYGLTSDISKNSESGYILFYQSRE
UniProt O00487, sequence (O00487 whole entry): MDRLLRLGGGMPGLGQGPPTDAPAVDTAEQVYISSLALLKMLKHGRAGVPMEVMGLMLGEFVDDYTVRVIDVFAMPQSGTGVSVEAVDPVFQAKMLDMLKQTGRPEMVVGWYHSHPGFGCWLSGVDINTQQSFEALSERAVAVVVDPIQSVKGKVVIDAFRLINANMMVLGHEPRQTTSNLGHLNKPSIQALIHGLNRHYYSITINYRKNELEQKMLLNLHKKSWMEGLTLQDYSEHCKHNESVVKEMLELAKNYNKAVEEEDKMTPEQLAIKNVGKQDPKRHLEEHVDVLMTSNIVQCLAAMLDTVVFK

| SMILES | log2 ratio of Biotin-Ahx-Ub-VS probe labelling (USP42) | log2 ratio of Biotin-Ahx-Ub-VS probe labelling (USP46) | log2 ratio of Biotin-Ahx-Ub-VS probe labelling (USP47) | log2 ratio of Biotin-Ahx-Ub-VS probe labelling (USP48) | log2 ratio of Biotin-Ahx-Ub-VS probe labelling (USP5) | log2 ratio of Biotin-Ahx-Ub-VS probe labelling (USP54) | log2 ratio of Biotin-Ahx-Ub-VS probe labelling (USP7) | log2 ratio of Biotin-Ahx-Ub-VS probe labelling (USP8) | log2 ratio of Biotin-Ahx-Ub-VS probe labelling (USP9X) | log2 ratio of Biotin-Ahx-Ub-VS probe labelling (UniProt O00487) |
| --- | --- | --- | --- | --- | --- | --- | --- | --- | --- | --- |
| N#Cc1ccccc1N1CCN(C(=O)CCl)CC1 | 0.456 | -0.871 | -0.514 | -1.04 | -0.123 | 1.03 | -1.73 (active) | -0.729 | -0.651 | 0.0611 |
| Cl.Cn1ncc2c1CC(NC(=O)CCl)CC2 (stereo not given) | 0.421 | 0.116 | 0.118 | 0.191 | 0.0298 | -0.146 | -0.063 | -0.0427 | -0.0203 | -0.0601 |
